# Compound activity (PubChem)
# Sampled rows, rich in hits. Any-hit rate of the full collection: about 3.7%.
# HTT ATP protect – cytoprotection in Huntington HTT-Q103 PC12 cell model; Potency, µM (titrated, usually from 56.4 µM), hits mostly activators; 230,000 tested, 0.14% active; AID 1471; PC12 HTT-Q103 induced, cytoprotection, ATP luminescence, 40 h; further: nearly all actives have a fitted effect of over 45% in size
#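 PC12 cells with ecdysone-inducible HTT exon 1 Q103-GFP, induced with 100 nM tebufenozide and co-treated with library compounds in a dose series (1536-well, 1500 cells/well). Cytoprotection read as ATP content by ATPlite luminescence.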
# Tau fluor cs – counter-screen for tau fibril formation inhibitors. 280,000 tested, 0.93% active. Potency, µM (titrated, usually from 57.7 µM). AID 1463. tau K18 P301L Alexa594 fluorescence, heparin fibrillization; further: nearly all actives have a fitted effect of over 55% in size
#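 Human K18 P301L tau (15 uM unlabeled plus 0.24 uM Alexa 594-labeled, final) in 100 mM sodium acetate pH 7 was mixed with compound and 20 uM heparin and incubated 6 hr at 37 C.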
# HttQ103 aggreg – reduces HttQ103-GFP aggregates in PC12 cells; 220,000 tested, 1.1% active; AID 1688; Potency, µM (series often up to 46.1 µM), usual class: inhibitors; PC12 HttQ103-GFP aggregates, Acumen cytometry, 40 h; further: nearly all actives have a fitted effect of over 60% in size
#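 Compounds (qHTS titration) were added to PC12 cells expressing an ecdysone-driven HTT exon 1 Q103–GFP fusion after induction with 100 nM tebufenozide. Aggregate formation was measured as GFP objects in cell lysates.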
# Tau ThT inhib – blocks human tau fibril formation measured by thioflavin T; 270,000 tested, 2.1% active; recombinant tau K18 P301L (four-repeat tau fragment), heparin-induced fibrillization, ThT fluorescence; Potency, µM (doses to about 57.4 µM), hits mostly inhibitors; further: nearly all actives have a fitted effect of over 55% in size
# Target sequence (P10636 561-689 P618L limits assumed): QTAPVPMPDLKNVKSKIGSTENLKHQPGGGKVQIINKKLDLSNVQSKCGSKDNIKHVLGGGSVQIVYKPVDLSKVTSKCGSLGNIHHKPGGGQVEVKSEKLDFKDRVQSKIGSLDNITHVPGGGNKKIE
#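 K18 P301L tau (15 uM + 0.24 uM Alexa 594-tagged), heparin 20 uM, NaOAc pH 7, 6 h 37 C; ThT 30 uM, 1 h RT, ex 450/em 510 nm.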
# Tau FP inhib – inhibitors of human tau fibril formation; P10636; K18 P301L tau heparin fibrillization, Alexa594 FP, 6 h; Potency, µM (titrated, usually from 57.7 µM), actives largely listed as inhibitors; 280,000 tested, 0.39% active; further: nearly all actives have a fitted effect of over 55% in size
#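 K18 P301L tau (15 uM unlabeled/0.24 uM Alexa 594-labeled, final) + compound + heparin 20 uM final; 100 mM NaOAc pH 7; 6 hr 37 C; ThT 30 uM final added, 1 hr RT; FP ex 555/em 632 nm.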
# Numbers stand for hits; . = inactive; ? = inconclusive; / = no result given; ! = repeats disagree; [ ] = dose if it differs, or a comment. The call rests on the fitted dose curve; in most records, active means well fitted curve in the direction sought with a large enough effect; inconclusive means small, poorly fitted or top-dose-only effect, or another doubt; inactive means no such curve, though single readings can be large; an effect the other way counts as inactive or inconclusive.
SMILES,HTT ATP protect,Tau fluor cs,HttQ103 aggreg,Tau ThT inhib,Tau FP inhib
O=C(O)COc1ccc(CCNS(=O)(=O)c2ccccc2)s1,.,/,.,/,/
CCc1ccccc1NC(=O)C(=O)NCC(c1cccnc1)N1CCN(c2ccccc2F)CC1 (stereo not given),/,.,/,.,.
COc1ccc(-c2nc(SCC(=O)Nc3ccc4c(c3)OCCO4)c(-c3ccccc3)[nH]2)cc1,/,8.91µM[quencher],/,?,?
CC(C(=O)N1c2ccccc2Sc2ccccc21)n1nnc(-c2cccs2)n1 (stereo not given),.[10 µM],.,4µM,.,.
Cc1ccc(C(=O)Nc2ccc(S(=O)(=O)N3CCOCC3)cc2)cc1,/,.,/,.,.
Cc1cccc(/N=C/c2sc3ccccc3c2O)n1,.[10 µM],25.1µM[fluorescent],.[9.22 µM],5.62µM,?
O=c1c2ccccc2oc2ccccc12,.,.,/,?,.
Cc1ccc(-c2ccc(/C=C/C(=O)c3ccccc3)o2)cc1,.[1.9 µM],.,?,13µM,.
CCc1ccccc1NC(=S)N(Cc1ccco1)C(C)c1cccs1 (stereo not given),.,.,4µM,.,.
CCCCNC(=O)c1ccc2nc(-c3ccco3)c(-c3ccco3)nc2c1,.[10 µM],?,.,16µM,?
CCCc1cc(=O)[nH]c(SCC(=O)CSc2nc(CCC)cc(=O)[nH]2)n1,.,.,.,16µM,?
N[C@@H](C(=O)N[C@@H]1C(=O)N2C(C(=O)O)=C(Cl)CS[C@H]12)c1ccccc1,?,.,.,28µM,?
CCCOc1ccc(C2C(=O)N(C3CCCCCC3)CC(=O)N2C(C)C)cc1OC (stereo not given),/,.,/,.,.
Cc1cc(C)nc(N/N=C/C2=C(N3CCOCC3)C(=C\c3ccc(Cl)cc3)/CC2)n1,.[10 µM],.,.,11µM,.
CCN(CC)CCOC(=O)c1cccnc1,.,/,.,/,/
CCOc1ccc(C(=O)NCc2ccc3c(c2)CCN3C(=O)c2ccc(C)cc2)cc1OCC,/,.,/,.,.
Cc1[nH]n(C2=NCCS2)c(=O)c1N=Nc1cccc(C(F)(F)F)c1,.,.,?,13µM,.
CCn1c(NC(=O)c2ccc(C)cc2)c2ccccc2nc1=O,.[10 µM],.,.,.,.
Cc1ccc(N/N=C(\C#N)C(=O)c2ccsc2)cc1,.[10 µM],?,.[9.22 µM],14µM,.
CCCCN(C)CC(O)Cn1cc(/C=C/C(=O)c2ccc(C)cc2)c2ccccc21 (stereo not given),/,?,/,14.1µM,.
N#Cc1ccc(-c2cccnc2)nc1SCC(=O)c1ccccc1,.[10 µM],?,.[9.22 µM],4.5µM,.
CCc1ccccc1N(C)C(=O)CCc1nc(-c2ccc(C)cc2)no1,.,.,11.2µM,.,.
Cc1ccc2[nH]c(O)c(N=Nc3nc4ccccc4s3)c2c1,.[10 µM],?,.[9.22 µM],/,.
Cc1ccc(C(=O)NC(=S)Nc2cccc3nsnc23)cc1,.,.,.,13µM,?
CCCCN(C)CC(O)Cn1cc(/C=C/C(=O)c2ccc(Br)cc2)c2ccccc21 (stereo not given),/,?,/,20µM,.
SMILES,HTT ATP protect,Tau fluor cs,HttQ103 aggreg,Tau ThT inhib,Tau FP inhib
COc1cccc(CNC(=O)c2ccc(-c3nc(CS(=O)(=O)c4ccccc4)c(C)o3)cc2)c1,/,.,/,.,.
CCOc1ccc(C(=O)Nc2ccc3nc(N(CC)CC)cc(C)c3c2)cc1,/,16µM[quencher],/,?,.
C/C=C1\C(=O)C[C@H]2[C@@H]3CCC4=CC(=O)CC[C@]4(C)[C@H]3CC[C@]12C,.,/,/,/,/
CCCc1nn2c(=O)cc(COC(=O)c3cccc(NC(=O)c4ccc(OCC)cc4)c3)nc2s1,/,.,/,?,.
CCc1ccc(C(=O)c2cn(CC(=O)Nc3ccc4c(c3)OCCO4)c3ccc(C)cc3c2=O)cc1,/,.,/,.,?
COc1ccccc1NC(=O)c1ccccc1NS(=O)(=O)c1cccs1,.[10 µM],.,.,.,.
N#Cc1cccc(CS(=O)(=O)c2nc3ccccc3s2)c1,/,.,/,?,?
Cc1ccc(C)c(NC(=O)CCCN2C(=O)C(c3ccccc3)Oc3cccnc32)c1 (stereo not given),/,.,/,.,.
Cc1ccc(OC(=S)Nc2ccc(O)cc2)cc1,.[10 µM],.,.,16µM,?
COc1ccccc1NC(=O)c1cc2cc(Br)ccc2cc1O,.[10 µM],6.3µM[quencher],.[9.22 µM],/,.
CCCCCCCC[n+]1c(C)n(-c2ccccc2)c2ccc(NC(C)=O)cc21,.,.,10µM,.,.
CC(=O)N1CCN(c2ccc(C(N)=O)cc2[N+](=O)[O-])CC1,.,.,.,.,.
O=C(Nc1ccccc1C(F)(F)F)N1CCC(CN2CCc3ccccc3C2)CC1,/,.,/,.,.
Cc1ccc(/C=C2\Sc3ccccc3C2=O)s1,.,.,.,3.2µM,.
COc1cc(OC)cc(-n2c(=O)c3ccccc3n(Cc3ccccc3C#N)c2=O)c1,/,.,/,.,.
Cc1cc(C)c(O)c(-c2cc(C(=O)Nc3ccc(S(=O)(=O)N4CCOCC4)cc3)[nH]n2)c1,.[0.074 µM],14µM[quencher],20µM,.,?
CC(C)c1ccc(OCc2cc(=O)n3c(-c4ccccc4)csc3n2)cc1,/,.,/,.,.
Cc1cccc(C=Nc2ccc3c(c2)oc2ccccc23)c1O,.[10 µM],.,.,.,.
COc1ccc(/C=C(\C#N)C(N)=O)c(OC)c1,.[10 µM],/,/,/,/
